The assay is described as follows: NCI Yeast Anticancer Drug Screen. Data for the rad14 strain (AID 159).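 Note: 0% = growth of vehicle-treated control cultures.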 Particulars: S. cerevisiae rad14 strain growth inhibition, active compounds read high. The method, then: Growth inhibition of yeast strains with defined genetic alterations is measured as a screen for potential anti-cancer activity. Selected strains with alterations in DNA damage repair or cell cycle control were exposed to compounds and growth inhibition was measured relative to vehicle treated controls. The strain used in this assay is rad14

Each structure is given as a SMILES string. About 79,000 compounds went through this panel and 15% of them were active in at least one assay; those are over-represented in the sample as a whole. A number with no mark means an inactive call. Activity calls are given as the source filed them. Cut-off read from the data, not from the text of the source: active = growth inhibition above about 70%; inactive = the rest.

On to `CCCCCCCCCCC1CCC(=O)O1` (stereo not given), for which the growth inhibition was 1% (at 1.2 µM); 3% (at 3.7 µM); 7% (at 11.0 µM); 15% (at 33.0 µM); 99% (active) (at 100.0 µM).

For `Cc1ccc(S/N=C\c2ccccc2O)cc1`, the growth inhibition runs as follows: (at 1.2 µM) -2%; (at 3.7 µM) -6%; (at 11.0 µM) -4%; (at 33.0 µM) -3%; (at 100.0 µM) 1%.

For the molecule `CNC(=O)OCc1c(COC(=O)NC)c(-c2ccc(-c3ccccc3)cc2)n(C)c1C`, the growth inhibition is -13% (at 1.2 µM); -13% (at 3.7 µM); -21% (at 11.0 µM); 13% (at 33.0 µM); 75% (active) (at 100.0 µM).

Regarding `CN(CCc1ccccn1)c1ccc2c(c1)Cc1ccccc1-2`, the growth inhibition is 1% (at 1.2 µM); 10% (at 3.7 µM); 38% (at 11.0 µM); 37% (at 33.0 µM); 56% (at 100.0 µM).

Turning to `COc1cc2c(c(OC)c1OC)-c1c(cc3c(c1OC)OCO3)CC(C)C(C)(O)C2OC(=O)c1ccccc1` (stereo not given), the growth inhibition was 9% (at 1.2 µM); 1% (at 3.7 µM); -5% (at 11.0 µM); -4% (at 33.0 µM); 33% (at 100.0 µM).

Consider `CCN(CC)CC(O)c1ccc2ccc3ccccc3c2c1` (stereo not given), for which the growth inhibition is 7% (at 1.2 µM); 23% (at 3.7 µM); 35% (at 11.0 µM); 28% (at 33.0 µM); 70% (active) (at 100.0 µM).

Regarding `CC(C)(Br)C(=O)/C=C/c1ccc(Cl)c(Cl)c1`, the growth inhibition (at 1.2 µM) was 4%; the growth inhibition (at 3.7 µM) is 2%; the growth inhibition (at 11.0 µM) was 1%; the growth inhibition (at 33.0 µM) is 2%; the growth inhibition (at 100.0 µM) was 3%.

As for `COC(=O)C1=C(C(=O)OC)C2(C)C=CC1O2` (stereo not given), the growth inhibition (at 1.2 µM) was 1%; the growth inhibition (at 3.7 µM) is 15%; the growth inhibition (at 11.0 µM) was 17%; the growth inhibition (at 33.0 µM) was 33%; the growth inhibition (at 100.0 µM) was 87% (active).
